An excerpt weighted towards active compounds, which were near 5.7% of everything screened.
KB-3-1 cytotox – kills parental KB-3-1 adenocarcinoma cells; hit rate 1.4% among 400,000; Potency, µM (doses to about 46.1 µM), actives largely listed as cytotoxic; KB-3-1 viability, CellTiter-Glo ATP luminescence, 72 h; further: nearly all actives have a fitted effect of over 60% in size
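KB-3-1 cells, DMEM (no phenol red) + 10% FBS; compound by pin transfer, 72 h, 37 °C. Readout: CellTiter-Glo luminescence after 10 min. Data normalized, curve-fitted.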
HT1080NT lethal – kills 2HG-producing HT-1080-NT fibrosarcoma cells | AID 686970 | Potency, µM (doses to about 46.1 µM), hits mostly cytotoxic | hit rate 1.6% among 360,000 | HT-1080-NT fibrosarcoma viability, CellTiter-Glo ATP luminescence, 48 h;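 further: NT is the 2HG producing partner of a matched IDH1 knockdown line; nearly all actives have a fitted effect of over 55% in size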
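A 48-hour cytotoxicity screen used HT-1080-NT cells plated 2 hours before compound delivery. ATP-based CellTiter-Glo luminescence measured viability, normalized to DMSO and no-cell controls.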
HT1080 IDH1KD tx – HT-1080 IDH1 knockdown cell toxicity (counter line). HT-1080 IDH1 knockdown viability, ATP luminescence, 48 h. Potency, µM (titrated, usually from 46.1 µM), actives largely listed as cytotoxic. hit rate 2% among 360,000
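Cytotoxicity counter-line: IDH1KD HT-1080, 48 h, CellTiter-Glo. Curves classed by r2, magnitude and activity.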
KB-V1 cytotox – KB-V1 MDR subline cytotoxicity. hit rate 3.4% among 400,000. KB-V1 MDR cells viability, CellTiter-Glo, 72 h. Potency, µM (titrated, usually from 46.1 µM), usual class: cytotoxic. AID 1347076; further: nearly all actives have a fitted effect of over 60% in size
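In this primary screen, KB-V1 cells overexpressing P-gp are incubated with library compounds (lowest to highest concentration) for 72 h at 37 degrees C before a luminescent ATP viability read.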
Large screens that a line does not name were inactive. The call rests on the fitted dose curve; in most records, active means well fitted curve in the direction sought with a large enough effect; inconclusive means small, poorly fitted or top-dose-only effect, or another doubt; inactive means no such curve, though single readings can be large; an effect the other way counts as inactive or inconclusive.

c1ccc2ncccc2c1	KB-3-1 cytotox inconclusive
N#Cc1c(NC(=O)CSc2ncc(-c3ccccc3)n2CC2CCCO2)sc2c1CCCC2 (stereo unspecified)	KB-3-1 cytotox inconclusive, HT1080NT lethal inconclusive, HT1080 IDH1KD tx inconclusive, KB-V1 cytotox 3.3µM
O=CC(=O)c1ccc(F)cc1	none (no result: HT1080NT lethal, HT1080 IDH1KD tx)
CC(=O)c1ccc(S(=O)(=O)NCCC(=O)OCC(=O)N(Cc2ccccc2)C(C)(C)C)cc1	KB-V1 cytotox 21µM
CCCN1C(=O)C2(c3ccccc31)c1c(oc3ccccc3c1=O)C(=O)N2CCO (stereo unspecified)	none (no result: HT1080NT lethal, HT1080 IDH1KD tx)
CCn1nc(C)c(CCN(C)C(=O)Nc2cc(Cl)c(OC)cc2OC)c1C	none (no result: HT1080NT lethal, HT1080 IDH1KD tx)
Nc1nc(=S)[nH]c2c1C1(CCCC1)Cc1ccccc1-2	KB-3-1 cytotox inconclusive
Nc1ccc2ncccc2c1N	none
Cc1sc2ncnc(N3CCC(C(=O)N(C)CC(=O)Nc4cccc(F)c4)CC3)c2c1C	HT1080NT lethal inconclusive, HT1080 IDH1KD tx inconclusive
O=C(Nc1ccncc1)C1c2ccccc2Oc2ccccc21	KB-V1 cytotox 15µM
O=[N+]([O-])c1ccc(N/N=C2/CCCCC2c2ccccn2)cc1 (stereo unspecified)	KB-3-1 cytotox inconclusive, HT1080 IDH1KD tx 0.92µM
CCOC(=O)c1nnc(-c2ccccc2)nc1Sc1ccccc1Cl	KB-3-1 cytotox inconclusive, HT1080NT lethal inconclusive, HT1080 IDH1KD tx 21µM
COc1ccc2c(c1)c1c(c(=O)n(Cc3ccccc3)c(=O)n1Cc1cccc(Cl)c1)n2C	none (no result: HT1080NT lethal, HT1080 IDH1KD tx)
COc1ccc(O)c(C(=O)CC(=O)c2ccncc2)c1	KB-V1 cytotox 9.2µM
COc1cc(OC)cc(C(=O)Nc2ccc(-c3nc4cc(C(C)C)ccc4o3)cc2)c1	none (no result: HT1080NT lethal, HT1080 IDH1KD tx)
CN(c1ccc(F)cc1)S(=O)(=O)c1ccc(Cl)c(C(=O)NCC2CCCO2)c1 (stereo unspecified)	KB-V1 cytotox inconclusive
CN(C)S(=O)(=O)c1cccc(NC(=S)N/N=C/c2ccc(O)c(O)c2O)c1	none
COc1cccc(CNC(=O)COc2ccc(C(=O)c3ccccc3)cc2)c1	KB-3-1 cytotox inconclusive, HT1080NT lethal inconclusive, HT1080 IDH1KD tx inconclusive, KB-V1 cytotox 21µM
Cc1cc(C)c[n+](C(C)C(=O)c2ccc(-c3ccccc3)cc2)c1 (stereo unspecified)	KB-3-1 cytotox 5.8µM, HT1080 IDH1KD tx inconclusive
Cc1ccsc1C(=O)N/N=C/c1ccc2c(c1)OCO2	KB-3-1 cytotox inconclusive, HT1080NT lethal inconclusive, HT1080 IDH1KD tx inconclusive, KB-V1 cytotox 18µM
O=C(COC(=O)/C(=C/c1cccs1)c1cccs1)NC(c1ccccc1)c1ccccc1	KB-V1 cytotox 8.2µM
CNc1c(Cl)cc(/C=C2\C=Cc3ccccc32)cc1Cl	none (no result: HT1080NT lethal, HT1080 IDH1KD tx)
CCc1cnc(Nc2nc(C(N)Cc3ccc(Cl)cc3)cs2)nc1 (stereo unspecified)	HT1080NT lethal 21µM, HT1080 IDH1KD tx inconclusive
Cc1occc1C(=O)N/N=C/c1ccc2c(c1)OCO2	KB-3-1 cytotox 15µM, HT1080NT lethal 9.2µM, HT1080 IDH1KD tx 8.2µM, KB-V1 cytotox 7.3µM
Cc1ccc(NC(=O)Cn2c(=O)n(CCCCCC(=O)NCc3ccc(F)cc3)c(=O)c3sccc32)cc1C	none (no result: HT1080NT lethal, HT1080 IDH1KD tx)
COc1ccc(/C=C/C2=NNC(=O)CC2)cc1	KB-3-1 cytotox 1.46µM, KB-V1 cytotox 0.411µM
CCc1nc2c(OCc3ccc(Cl)cc3Cl)cccn2c1N(C=O)Cc1ccc(OC)cc1	KB-3-1 cytotox inconclusive, KB-V1 cytotox 18µM
CC1CCCCN1CCNC(=O)c1ccc2c(=O)n(Cc3ccc(Cl)cc3)c(=S)[nH]c2c1 (stereo unspecified)	HT1080NT lethal 20.6µM, HT1080 IDH1KD tx 23.1µM
COc1ccc(-n2c(CNc3ccc(C)cc3)nnc2SCc2ccccc2)cc1	KB-V1 cytotox inconclusive
Cc1ccc(-n2c(C)cc(C(=O)Cn3nc(C(=O)O)c4ccccc4c3=O)c2C)cc1	HT1080 IDH1KD tx inconclusive, KB-V1 cytotox inconclusive
O=C(Nc1ccc2nc3n(c(=O)c2c1)CCCC3)c1cc([N+](=O)[O-])ccc1F	HT1080 IDH1KD tx inconclusive, KB-V1 cytotox 16µM
COc1ccc(/C=C\c2nccc3c2[nH]c2ccccc23)cc1	none (no result: HT1080NT lethal, HT1080 IDH1KD tx)
Cc1cccc(Oc2cc([N+](=O)[O-])cc3c2C(=O)Nc2ccccc2O3)c1	KB-3-1 cytotox inconclusive, KB-V1 cytotox 2.6µM
COc1ccc(CCn2c(=N)c(C(=O)NCc3ccco3)cc3c(=O)n4ccccc4nc32)cc1	HT1080NT lethal inconclusive, HT1080 IDH1KD tx 12.6µM, KB-V1 cytotox 23.1µM

Screens from PubChem.
